The list is not random: actives were taken first. Their share in the collection is about 5.7%.
ClpP mod = qHTS Assay for Activators of ClpP | ATP-dependent Clp protease proteolytic subunit (Bacillus subtilis (strain 168)), P80244 | purified B. subtilis ClpP, FRET peptide cleavage, 20 min | Potency, µM (doses to about 57.5 µM), inactives show at the top dose activity change, negative = active | 1.9% of 340,000 active | AID 651965, 2013; active means well fitted falling curve with a large enough effect; inconclusive means small, poorly fitted or top-dose-only effect; inactive means no such curve, though single readings can be large or run the other way; further: potency means the concentration at half of the fitted maximal effect; the source files actives as falling curves though it sought activators and does not explain the sign; nearly all actives have a fitted effect of over 65% in size
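FRET quenching reversal measured ClpP activation: 10 microg/mL B. subtilis ClpP at pH 8 with the FRET-FV decapeptide, read at 430 nm after 320 nm excitation. The 20-min minus 0-min signal was scaled between DMSO/no-enzyme wells and ADEP (5.8 microM final).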
DRD3 antagonist = qHTS of D3 Dopamine Receptor Antagonist: qHTS. D(3) dopamine receptor (Homo sapiens), P35462. D3R cells, DiscoveRx beta-arrestin luminescence, antagonist mode; hits give low values. max response, negative = inhibition, %. 2.5% of 360,000 active; in the data active means max response below about -50%; inconclusive means no clear call, values can overlap the other calls; further: on the % scale 0 is the no-effect control and ±100 the full control effect
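Cells expressing the human receptor were seeded at 1500 cells/well, incubated overnight at 37 degrees C in 5% CO2, then exposed to library compounds with dopamine controls for 90 minutes at 37 degrees C before luminescent detection.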
GLP1R inv ag = qHTS of GLP-1 Receptor Inverse Agonists (Inhibition Mode) | Glucagon-like peptide 1 receptor (Homo sapiens), P43220 | HEK293 GLP-1R CRE-luciferase, luminescence, 24 h; GLP-1R form is constitutively active | Potency, µM (highest dose often 38.3 µM), inactives show at the highest dose activity change, negative = inhibition, hits mostly inhibitors | 1.6% of 410,000 active | AID 624417, 2012; further: potency means the concentration at half of the fitted maximal effect; on the % scale 0 is the no-effect control and ±100 the full control effect; nearly all actives have a fitted effect of over 55% in size
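Cells are plated, allowed 12 hours at 37 deg C, then treated with compounds for 24 hr before luciferase detection reagent is added and luminescence is read after 12 min at room temperature. The HEK293 line carries constitutively active GLP-1R with a cAMP-responsive reporter.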
HEK293 tox = qHTS of GLP-1 Receptor Inverse Agonists: Cytotox Screen | 0.13% of 410,000 active | Potency, µM (series often up to 38.3 µM), without a hit: top-dose activity change, negative = inhibition, usual class: inhibitors | HEK293 cAMP-luciferase reporter cells, luminescence, 24 h;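 further: loss of luciferase light is scored as toxicity; potency means the concentration at half of the fitted maximal effect; on the % scale 0 is the no-effect control and ±100 the full control effect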
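Compound-treated cells are incubated 24 hr at 37 deg C under 5% CO2 after a 12 hour attachment period, then luciferase detection reagent is added and luminescence is measured following 12 min at room temperature; lowered signal indicates toxicity.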
DRD3 agonist = qHTS of D3 Dopamine Receptor Agonist: qHTS; D(3) dopamine receptor (Homo sapiens), P35462; D3R DiscoveRx beta-arrestin cells, luminescence, 90 min; max activation, %; 0.58% of 410,000 active; in the data active means max activation above about 30%; further: 0% is about no effect
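Agonist mode: compounds and dopamine controls were applied to plated cells for 90 min at 37 degrees C after an overnight attachment at 1500 cells/well. Luminescent read-out followed 30 - 60 minutes at room temperature with DiscoveRx detection reagent.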
GLP-1R agonist = qHTS of GLP-1 Receptor Agonists; AID 624172, 2012; 0.007% of 380,000 active; Potency, µM (highest dose often 45.6 µM), inactives show at the top dose activation, most hits filed as activators; Glucagon-like peptide 1 receptor (Homo sapiens), P43220; HEK293 GLP-1R CRE-luciferase, luminescence, 4-6 h; cells express a hypersensitive GLP-1R form; further: potency means the concentration at half of the fitted maximal effect; % of control where 0% means no effect
Numbers without * were called inactive; ? = inconclusive; / = not tested or not shown; [ ] = remark or other dose. Unless noted, the call rests on the fitted dose curve; in most records, active means well fitted curve in the direction sought with a large enough effect; inconclusive means small, poorly fitted or top-dose-only effect, or another doubt; inactive means no such curve, though single readings can be large; an effect the other way counts as inactive or inconclusive.

SMILES | ClpP mod | DRD3 antagonist | GLP1R inv ag | HEK293 tox | DRD3 agonist | GLP-1R agonist
CSc1nc2sc3c(c2c(=O)n1CC(C)C)CC(C)(C)OC3 | 0% | -17 | ? | 5% | -26 | 1%
CCCNC(=O)C1(C)CCN(Cc2csc3ccccc23)C1 (stereo unspecified) | -4% | -26 | -17% | 2% | -16 | -3%
COc1ccc(N2C(=O)N3[C@H](c4cccc(C)c4)[C@@H]4C(=O)N(Cc5ccccc5)C(=O)[C@@H]4[C@]3(Cc3ccccc3)C2=O)cc1 | 1% | -6 | -3% | 2% | 31* | -4%
CCOc1ccccc1NC(=O)C(Cc1ccccc1)NS(=O)(=O)c1ccc(Br)s1 (stereo unspecified) | -4% | / | 11µM* | -7% | -8 | -13%
COc1ccc(Br)cc1/C=N/N1CCN(Cc2ccccc2)CC1 | / | 3 | ? | 4% | -18 | 21%
CC(=O)c1cccc(NS(=O)(=O)c2c(C)nc3sc(C)cn3c2=O)c1 | -1% | / | 2% | -13% | 1 | /
COc1cccc(-c2cn3c(n2)sc2cc(C(=O)NCCCc4ccccc4)ccc23)c1 | 5% | / | ? | -15% | 13 | /
CC(NS(=O)(=O)OCC(Cl)(Cl)Cl)c1ccc(C(C)(C)C)cc1 (stereo unspecified) | -3% | -16 | 5.6µM* | ? | -10 | -7%
CC(C)c1nc(N2CCN(C(=O)c3ccco3)CC2)c(C#N)c2c1COC(C)(C)C2 | / | 46 | ? | -15% | 12 | 18%
CCCn1cnc2c(c1=O)c1nc3ccccc3nc1n2CCc1ccccc1 | -14% | -53* | 0% | 4% | 19 | 1%
CC1C/C(=N\NC(=S)NC(C)C)CC(C)(C)C1 (stereo unspecified) | 0% | -30 | 4.5µM* | ? | -3 | -6%
Cc1ccc(S(=O)(=O)c2cn(Cc3ccccc3)c3cc(N4CCCCC4)c(F)cc3c2=O)cc1 | ? | / | 9% | -2% | 0 | /
CCOc1ccc(N(CC(=O)Nc2ccc(OC)cc2)S(=O)(=O)c2ccc(Cl)cc2)cc1 | -1% | / | 6% | 3% | -16 | -7%
CC(C)CNc1oc(-c2ccco2)nc1C#N | 18µM* | -15 | 20% | 8% | 0 | 13%
Cc1ccc2c(c1)-c1c(cnc3cc(-c4ccc(F)cc4)nn13)CO2 | -1% | / | 5% | 7% | 2 | 0%
Cc1cccc(NS(=O)(=O)c2c(C)nc3sccn3c2=O)c1C | -3% | / | -14% | 21% | 0 | /
Cc1cc(C)c2cc(C#N)c(N3CCCC3)nc2c1 | 25µM* | 1 | 34% | 132% | -7 | 2%
O=S(=O)(c1ccc(N2CCOCC2)nc1)N1CCOCC1 | -5% | 8 | -12% | 2% | 2 | -14%
CCNC(=O)C(CCSC)NS(=O)(=O)c1ccc(C)cc1 (stereo unspecified) | 1% | 0 | 3% | -2% | -4 | -1%
CCOC(=O)c1cc(N2CCCCC2)nc2ccccc12 | -2% | 21 | 7.9µM* | 225% | 4 | 1%
COc1ccc2oc(C(=O)Nc3nnc(C)s3)c(C)c2c1 | 28µM* | -12 | -18% | -14% | -1 | -1%
c1ccc(-c2csc3ncnc(-n4cnc5ccccc54)c23)cc1 | ? | -5 | -35% | -17% | -5 | 6%
CCN1C(=O)[C@@H]2[C@H](C1=O)[C@@H]1C(=O)Nc3ccccc3C(=O)N1[C@@H]2c1cccc(C)c1 | -1% | -28 | 23% | -14% | 45* | 0%
CCCC[C@@H]1CNCCN1CCc1cccc2ccccc12 | -5% | -53* | -29% | 12% | -30 | 16%
COC(=O)c1ccc(N2CCc3ccccc32)c([N+](=O)[O-])c1 | 0% | -29 | -25% | -27% | -4 | 18%
SMILES | ClpP mod | DRD3 antagonist | GLP1R inv ag | HEK293 tox | DRD3 agonist | GLP-1R agonist
CCCN1CCc2c(sc(NC(=S)NC(=O)c3ccccc3)c2C#N)C1 | -5% | -4 | 12% | 6% | 38* | 1%
CCN(Cc1ccccc1)C(=O)Cn1cc(S(=O)(=O)NC)c(S(=O)(=O)NC)c1 | -1% | -52* | 5% | 3% | 0 | 2%
CN(C)CC(=O)Nc1cc(C(F)(F)F)ccc1Cl | 0% | -58* | 13% | 3% | -12 | 6%
CC(=O)c1nc(N2C(=O)CC(Cc3cccc(C)c3)C2=O)sc1C (stereo unspecified) | 2% | -55* | 10% | -3% | 8 | 1%
CC(C)(C)n1nnnc1C(c1ccccc1)N1CCN(c2ccc(C(F)(F)F)cn2)CC1 (stereo unspecified) | -9% | 0 | ? | 3% | -3 | 4%
CCN(CC)C(=O)Cn1cc(S(=O)(=O)CC(=O)Nc2ccccc2C)c2ccccc21 | 28µM* | 12 | 21% | -11% | 3 | 8%
Cc1cc(C)c(OCC(=O)N(Cc2ccco2)Cc2ccco2)c(C)c1 | 1% | / | ? | 2% | 4 | /
C=CC(COCc1ccccc1)N(Cc1ccc(OC)cc1)S(=O)(=O)c1ccccc1Br (stereo unspecified) | -2% | 1 | ? | 8% | -10 | -6%
CC(C)OCCCN(C)C1CCN(S(=O)(=O)c2ccc(-c3cc(C(F)(F)F)no3)s2)CC1 | -1% | -84* | ? | -5% | -8 | 7%
O=C1C=CC(=C(c2ccc(O)cc2)c2ccc(O)cc2)C=C1 | 0% | 0 | 5.6µM* | 8.9µM* | -4 | -6%
Cc1cccc(C)c1OC(=O)CSc1nnc(CNC(=O)c2ccccc2)o1 | 1% | / | -6% | 6% | -17 | /
COc1cccc(NC(=O)CCSc2nc(-c3ccco3)cc(C(F)(F)F)n2)c1 | -6% | / | ? | -9% | 1 | /
S=C1NC[C@H](Cc2ccccc2)N1CC1CCN(CCCC2CCCC2)CC1 | 2% | -81* | ? | -22% | -43 | -4%
COc1ccc(O)c(C(=O)/C=C/c2cc3ccccc3o2)c1 | -6% | -62* | ? | -16% | -2 | -6%
CC(C)(S)C(=O)N[C@H](CS)C(=O)O | / | / | / | / | / | -1%

Screening data deposited in PubChem by National Center for Advancing Translational Sciences (NCATS).
